This is an account of results in PMC7862700, “An all-to-all approach to the identification of sequence-specific readers for epigenetic DNA modifications on cytosine”.

What all share (assay): DAPPL (digital affinity profiling via proximity ligation, sequencing); 10 mM Tris-HCl pH 7.5, 50 mM NaCl, 1 mM DTT, 4% glycerol, room temperature, 30 min; GST-TFs on glutathione beads, 16-mer random dsDNA library, 0.1% formaldehyde crosslink after washing; high values mean tight binding
One assay has as its target T1, FEV (Homo sapiens, UniProt Q99581 1-238).
T1 sequence: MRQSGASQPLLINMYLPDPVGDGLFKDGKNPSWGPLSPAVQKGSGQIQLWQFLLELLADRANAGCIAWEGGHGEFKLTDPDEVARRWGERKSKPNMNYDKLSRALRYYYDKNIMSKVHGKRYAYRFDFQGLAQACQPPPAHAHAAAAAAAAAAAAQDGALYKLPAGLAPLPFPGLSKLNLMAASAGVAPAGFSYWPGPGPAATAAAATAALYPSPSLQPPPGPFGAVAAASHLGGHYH
The note with it: protein: recombinant; tags: N-terminal GST; dsDNA, one strand shown. In a few lines:
(§1)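 Human transcription factors fused to GST were expressed in yeast, captured on glutathione beads, given DNA barcodes and pooled with a GST-only negative control. Pools were incubated with 200 nmole of a 16-mer random double-stranded DNA library in Tris/NaCl/DTT/glycerol buffer at room temperature for 30 min. They were then washed, crosslinked with 0.1% formaldehyde, proximity-ligated (BsaI/T4 ligase, 1 h, 37 °C), PCR-amplified and sequenced on an Illumina NextSeq500. Binding signal is each 6-mer's read frequency for a factor divided by its frequency for the GST control.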

The target in another assay is ETV5 (Homo sapiens, UniProt P41161 1-510). Particulars: protein: recombinant; tags: N-terminal GST; dsDNA, one strand shown. In a few lines: as §1
Chain of ETV5 (P41161 whole entry): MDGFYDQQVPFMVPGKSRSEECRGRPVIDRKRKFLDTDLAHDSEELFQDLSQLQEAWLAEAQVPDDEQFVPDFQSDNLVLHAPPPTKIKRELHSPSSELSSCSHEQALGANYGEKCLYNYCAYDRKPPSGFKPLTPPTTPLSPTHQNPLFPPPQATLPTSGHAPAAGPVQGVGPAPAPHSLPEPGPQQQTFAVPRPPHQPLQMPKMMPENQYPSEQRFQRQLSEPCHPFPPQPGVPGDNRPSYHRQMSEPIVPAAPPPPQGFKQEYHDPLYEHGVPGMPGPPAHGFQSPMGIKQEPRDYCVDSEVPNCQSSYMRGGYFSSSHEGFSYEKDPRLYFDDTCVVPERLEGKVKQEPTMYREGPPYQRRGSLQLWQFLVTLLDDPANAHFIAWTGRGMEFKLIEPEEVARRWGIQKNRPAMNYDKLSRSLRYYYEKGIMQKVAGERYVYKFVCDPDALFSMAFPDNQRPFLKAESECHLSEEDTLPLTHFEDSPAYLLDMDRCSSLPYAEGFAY
A further assay deals with HSF1 (Homo sapiens, UniProt Q00613 1-529). The note with it: protein: recombinant; tags: N-terminal GST; chain copies: 3; dsDNA, one strand shown. Summed up: as §1
Chain of HSF1 (Q00613 whole entry): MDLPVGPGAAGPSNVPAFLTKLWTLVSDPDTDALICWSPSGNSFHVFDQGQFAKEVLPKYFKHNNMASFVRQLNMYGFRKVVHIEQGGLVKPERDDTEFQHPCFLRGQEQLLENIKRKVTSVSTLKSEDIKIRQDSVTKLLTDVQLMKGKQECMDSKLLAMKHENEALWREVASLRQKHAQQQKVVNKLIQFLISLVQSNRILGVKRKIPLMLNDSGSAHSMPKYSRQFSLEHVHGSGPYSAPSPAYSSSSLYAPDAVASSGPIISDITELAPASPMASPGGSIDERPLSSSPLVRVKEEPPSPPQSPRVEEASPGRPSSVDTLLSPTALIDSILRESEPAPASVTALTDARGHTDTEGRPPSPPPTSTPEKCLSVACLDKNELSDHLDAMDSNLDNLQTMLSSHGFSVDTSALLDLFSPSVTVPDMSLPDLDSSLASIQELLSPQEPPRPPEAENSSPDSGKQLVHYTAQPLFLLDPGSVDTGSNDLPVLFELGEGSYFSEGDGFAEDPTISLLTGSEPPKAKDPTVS
A further assay addresses T2, SPIC (Homo sapiens, UniProt Q8N5J4 1-248).
T2 sequence: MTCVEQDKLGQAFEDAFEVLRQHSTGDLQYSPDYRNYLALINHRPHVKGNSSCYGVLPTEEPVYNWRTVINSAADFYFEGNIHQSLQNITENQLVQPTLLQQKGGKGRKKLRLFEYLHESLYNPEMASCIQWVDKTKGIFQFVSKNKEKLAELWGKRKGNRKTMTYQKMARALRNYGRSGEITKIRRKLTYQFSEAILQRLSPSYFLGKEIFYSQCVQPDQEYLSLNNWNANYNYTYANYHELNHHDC
Particulars: protein: recombinant; tags: N-terminal GST; dsDNA, one strand shown. In a few lines: as §1

A further assay deals with ELF4 (Homo sapiens, UniProt Q99607 1-663). The note with it: protein: recombinant; tags: N-terminal GST; dsDNA, one strand shown. In a few lines: as §1
Chain of ELF4 (Q99607 whole entry): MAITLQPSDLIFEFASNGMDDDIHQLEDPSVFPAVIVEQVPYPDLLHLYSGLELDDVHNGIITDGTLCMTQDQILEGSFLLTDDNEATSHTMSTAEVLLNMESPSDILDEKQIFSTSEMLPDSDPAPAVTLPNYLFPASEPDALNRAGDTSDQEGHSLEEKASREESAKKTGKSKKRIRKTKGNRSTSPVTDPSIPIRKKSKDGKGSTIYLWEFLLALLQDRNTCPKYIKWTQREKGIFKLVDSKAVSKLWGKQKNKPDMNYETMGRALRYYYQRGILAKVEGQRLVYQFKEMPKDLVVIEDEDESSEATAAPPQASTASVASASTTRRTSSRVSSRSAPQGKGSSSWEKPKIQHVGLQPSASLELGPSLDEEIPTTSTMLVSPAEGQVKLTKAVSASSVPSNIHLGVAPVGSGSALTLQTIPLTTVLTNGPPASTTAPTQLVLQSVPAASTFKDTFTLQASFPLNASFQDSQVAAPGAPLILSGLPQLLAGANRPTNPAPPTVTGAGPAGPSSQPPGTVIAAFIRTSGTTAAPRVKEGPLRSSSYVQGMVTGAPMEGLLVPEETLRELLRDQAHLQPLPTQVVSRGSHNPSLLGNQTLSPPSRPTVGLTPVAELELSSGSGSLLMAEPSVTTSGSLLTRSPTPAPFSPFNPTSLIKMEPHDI
A further assay concerns the target T3, ELK4 (Homo sapiens, UniProt P28324-2 1-405).
T3 sequence: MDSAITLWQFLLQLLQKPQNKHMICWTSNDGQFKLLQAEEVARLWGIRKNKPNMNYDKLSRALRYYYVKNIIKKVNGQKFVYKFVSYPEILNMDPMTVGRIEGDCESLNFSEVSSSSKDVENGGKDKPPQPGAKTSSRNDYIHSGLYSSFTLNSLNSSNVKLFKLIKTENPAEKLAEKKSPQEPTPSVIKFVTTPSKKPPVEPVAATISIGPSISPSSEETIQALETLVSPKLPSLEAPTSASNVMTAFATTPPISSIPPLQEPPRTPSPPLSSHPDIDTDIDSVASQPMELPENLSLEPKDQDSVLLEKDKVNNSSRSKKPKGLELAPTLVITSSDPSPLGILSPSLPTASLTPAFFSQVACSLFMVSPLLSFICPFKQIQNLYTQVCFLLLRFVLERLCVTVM
The note with it: protein: recombinant; tags: N-terminal GST; dsDNA, one strand shown. Summed up:
as §1

Another assay addresses T4, ETV2 (Homo sapiens, UniProt O00321 1-342).
T4 sequence: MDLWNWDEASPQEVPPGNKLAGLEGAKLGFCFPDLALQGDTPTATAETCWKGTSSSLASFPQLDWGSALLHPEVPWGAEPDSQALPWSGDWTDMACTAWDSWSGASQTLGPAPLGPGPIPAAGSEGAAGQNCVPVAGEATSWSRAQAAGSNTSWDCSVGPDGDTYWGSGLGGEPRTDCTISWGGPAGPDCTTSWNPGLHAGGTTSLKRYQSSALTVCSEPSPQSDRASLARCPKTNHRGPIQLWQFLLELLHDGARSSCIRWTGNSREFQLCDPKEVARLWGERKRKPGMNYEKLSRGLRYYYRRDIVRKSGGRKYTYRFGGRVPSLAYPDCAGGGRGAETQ
The note with it: protein: recombinant; tags: N-terminal GST; dsDNA, one strand shown. In a few lines: as §1

For another assay, the target named is T5, ELF3 (Homo sapiens, UniProt P78545 1-371).
T5 sequence: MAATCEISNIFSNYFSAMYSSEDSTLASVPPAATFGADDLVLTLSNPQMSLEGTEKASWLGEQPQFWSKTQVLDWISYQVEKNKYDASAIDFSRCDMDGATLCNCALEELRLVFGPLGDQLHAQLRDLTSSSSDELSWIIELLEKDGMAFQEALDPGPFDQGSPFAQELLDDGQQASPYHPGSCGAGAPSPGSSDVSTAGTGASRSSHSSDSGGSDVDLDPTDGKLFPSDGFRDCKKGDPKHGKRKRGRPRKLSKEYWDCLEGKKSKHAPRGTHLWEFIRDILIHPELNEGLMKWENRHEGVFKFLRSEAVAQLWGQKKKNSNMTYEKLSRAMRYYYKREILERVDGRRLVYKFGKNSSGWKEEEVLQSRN
The note with it: protein: recombinant; tags: N-terminal GST; dsDNA, one strand shown. In a few lines:
as §1

A further assay concerns the target CRX (Homo sapiens, UniProt O43186 1-299). Particulars: protein: recombinant; tags: N-terminal GST; dsDNA, one strand shown. Summed up: as §1
In another assay the target is ETV1 (Homo sapiens, UniProt P50549 1-477). The note with it: protein: recombinant; tags: N-terminal GST; dsDNA, one strand shown. In a few lines:
as §1

Another assay deals with T6, ERF (Homo sapiens, UniProt P50548 1-548).
T6 sequence: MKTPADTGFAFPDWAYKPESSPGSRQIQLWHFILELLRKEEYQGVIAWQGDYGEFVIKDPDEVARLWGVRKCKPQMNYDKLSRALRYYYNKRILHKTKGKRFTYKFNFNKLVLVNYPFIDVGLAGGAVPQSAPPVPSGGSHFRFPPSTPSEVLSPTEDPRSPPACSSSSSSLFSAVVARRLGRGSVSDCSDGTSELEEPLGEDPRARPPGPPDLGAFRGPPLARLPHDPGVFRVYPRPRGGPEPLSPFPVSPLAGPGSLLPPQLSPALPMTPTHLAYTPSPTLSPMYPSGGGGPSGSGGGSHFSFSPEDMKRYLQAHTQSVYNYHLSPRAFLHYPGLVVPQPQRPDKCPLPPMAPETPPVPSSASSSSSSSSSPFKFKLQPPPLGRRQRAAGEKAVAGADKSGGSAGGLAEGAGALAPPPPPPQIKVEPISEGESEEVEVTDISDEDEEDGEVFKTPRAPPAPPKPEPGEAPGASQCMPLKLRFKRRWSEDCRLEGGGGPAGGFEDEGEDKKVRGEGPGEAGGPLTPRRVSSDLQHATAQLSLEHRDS
The note with it: protein: recombinant; tags: N-terminal GST; dsDNA, one strand shown. In a few lines: as §1

A further assay addresses T7, ETV3L (Homo sapiens, UniProt Q6ZN32 1-361).
T7 sequence: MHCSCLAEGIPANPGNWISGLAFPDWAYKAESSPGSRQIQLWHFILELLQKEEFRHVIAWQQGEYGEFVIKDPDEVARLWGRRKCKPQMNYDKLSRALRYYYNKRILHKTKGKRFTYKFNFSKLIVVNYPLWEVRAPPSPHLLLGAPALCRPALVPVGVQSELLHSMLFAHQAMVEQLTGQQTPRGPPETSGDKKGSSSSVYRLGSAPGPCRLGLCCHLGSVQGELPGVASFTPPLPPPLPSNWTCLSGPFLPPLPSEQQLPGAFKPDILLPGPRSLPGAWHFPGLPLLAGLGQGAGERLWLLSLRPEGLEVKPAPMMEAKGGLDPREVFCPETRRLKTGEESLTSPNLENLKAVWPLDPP
The note with it: protein: recombinant; tags: N-terminal GST; dsDNA, one strand shown. Summed up: as §1

For another assay, the target named is T8, ETS2 (Homo sapiens, UniProt P15036 1-469).
T8 sequence: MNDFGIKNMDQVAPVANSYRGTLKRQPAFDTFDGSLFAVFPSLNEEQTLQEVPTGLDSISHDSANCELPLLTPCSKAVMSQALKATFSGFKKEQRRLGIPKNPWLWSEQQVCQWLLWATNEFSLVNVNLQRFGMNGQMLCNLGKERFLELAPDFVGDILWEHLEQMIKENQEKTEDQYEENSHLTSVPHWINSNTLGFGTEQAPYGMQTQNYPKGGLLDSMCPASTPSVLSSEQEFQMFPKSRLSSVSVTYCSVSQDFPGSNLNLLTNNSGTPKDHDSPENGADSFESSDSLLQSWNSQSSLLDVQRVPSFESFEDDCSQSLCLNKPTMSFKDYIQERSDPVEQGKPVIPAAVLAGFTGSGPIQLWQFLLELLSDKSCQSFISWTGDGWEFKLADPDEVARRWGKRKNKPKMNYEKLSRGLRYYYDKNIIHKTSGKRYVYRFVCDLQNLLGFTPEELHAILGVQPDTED
Particulars: protein: recombinant; tags: N-terminal GST; dsDNA, one strand shown. In a few lines:
as §1

The target in the next assay is T9, SPDEF (Homo sapiens, UniProt O95238 1-335).
T9 sequence: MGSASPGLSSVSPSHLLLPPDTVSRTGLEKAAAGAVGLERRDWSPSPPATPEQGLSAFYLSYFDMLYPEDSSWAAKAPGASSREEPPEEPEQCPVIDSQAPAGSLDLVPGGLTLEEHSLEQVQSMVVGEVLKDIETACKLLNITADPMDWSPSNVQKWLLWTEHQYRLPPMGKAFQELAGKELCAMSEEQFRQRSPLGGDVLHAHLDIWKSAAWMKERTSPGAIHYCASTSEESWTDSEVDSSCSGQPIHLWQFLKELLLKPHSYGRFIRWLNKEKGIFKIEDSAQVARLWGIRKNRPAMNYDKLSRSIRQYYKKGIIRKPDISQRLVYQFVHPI
The note with it: protein: recombinant; tags: N-terminal GST; dsDNA, one strand shown. In a few lines: as §1

For a further assay, the target named is T10, ETV7 (Homo sapiens, UniProt Q9Y603 1-341).
T10 sequence: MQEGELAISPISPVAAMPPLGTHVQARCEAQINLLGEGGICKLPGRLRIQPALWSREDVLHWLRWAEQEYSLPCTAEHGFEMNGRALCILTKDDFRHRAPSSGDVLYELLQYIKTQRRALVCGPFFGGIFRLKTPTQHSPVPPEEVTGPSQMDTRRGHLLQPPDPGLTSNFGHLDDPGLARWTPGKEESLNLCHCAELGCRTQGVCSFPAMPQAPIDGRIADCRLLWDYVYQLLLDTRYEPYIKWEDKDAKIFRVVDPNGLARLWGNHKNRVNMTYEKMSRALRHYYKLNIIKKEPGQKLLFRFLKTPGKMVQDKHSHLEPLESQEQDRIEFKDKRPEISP
Particulars: protein: recombinant; tags: N-terminal GST; dsDNA, one strand shown. In a few lines:
as §1

A further assay addresses T11, ELF5 (Homo sapiens, UniProt Q9UKW6-2 1-255).
T11 sequence: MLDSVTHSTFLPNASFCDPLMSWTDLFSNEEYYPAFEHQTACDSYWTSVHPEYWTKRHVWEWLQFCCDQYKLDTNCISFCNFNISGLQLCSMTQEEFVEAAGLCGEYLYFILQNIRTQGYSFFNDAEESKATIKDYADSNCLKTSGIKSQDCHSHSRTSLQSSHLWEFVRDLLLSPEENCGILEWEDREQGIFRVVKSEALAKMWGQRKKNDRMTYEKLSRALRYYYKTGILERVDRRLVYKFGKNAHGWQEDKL
Particulars: protein: recombinant; tags: N-terminal GST; dsDNA, one strand shown. Summed up: as §1

A further assay has as its target T12, ETV3 (Homo sapiens, UniProt P41162-2 1-143).
T12 sequence: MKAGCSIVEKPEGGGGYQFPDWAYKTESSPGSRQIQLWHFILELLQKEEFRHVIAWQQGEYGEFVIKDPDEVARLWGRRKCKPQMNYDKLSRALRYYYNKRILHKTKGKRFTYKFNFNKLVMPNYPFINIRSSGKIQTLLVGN
Particulars: protein: recombinant; tags: N-terminal GST; dsDNA, one strand shown. Summed up: as §1

Another assay addresses ETV6 (Homo sapiens, UniProt P41212 1-452). Particulars: protein: recombinant; tags: N-terminal GST; dsDNA, one strand shown. Summed up: as §1

Chain of ETV1 (P50549 whole entry): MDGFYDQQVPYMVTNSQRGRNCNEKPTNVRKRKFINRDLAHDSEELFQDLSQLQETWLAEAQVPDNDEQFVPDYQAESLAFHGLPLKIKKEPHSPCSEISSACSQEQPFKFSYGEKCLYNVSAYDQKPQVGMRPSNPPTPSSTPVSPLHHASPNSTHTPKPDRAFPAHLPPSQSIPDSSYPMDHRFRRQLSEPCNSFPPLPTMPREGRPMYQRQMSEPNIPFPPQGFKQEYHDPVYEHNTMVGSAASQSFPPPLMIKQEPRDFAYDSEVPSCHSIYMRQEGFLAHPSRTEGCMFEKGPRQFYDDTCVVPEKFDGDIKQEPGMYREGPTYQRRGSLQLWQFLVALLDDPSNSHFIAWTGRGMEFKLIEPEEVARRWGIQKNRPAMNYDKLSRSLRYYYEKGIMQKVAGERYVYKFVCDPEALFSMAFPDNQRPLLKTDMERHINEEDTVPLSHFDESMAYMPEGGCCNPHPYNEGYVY
Chain of ETV6 (P41212 whole entry): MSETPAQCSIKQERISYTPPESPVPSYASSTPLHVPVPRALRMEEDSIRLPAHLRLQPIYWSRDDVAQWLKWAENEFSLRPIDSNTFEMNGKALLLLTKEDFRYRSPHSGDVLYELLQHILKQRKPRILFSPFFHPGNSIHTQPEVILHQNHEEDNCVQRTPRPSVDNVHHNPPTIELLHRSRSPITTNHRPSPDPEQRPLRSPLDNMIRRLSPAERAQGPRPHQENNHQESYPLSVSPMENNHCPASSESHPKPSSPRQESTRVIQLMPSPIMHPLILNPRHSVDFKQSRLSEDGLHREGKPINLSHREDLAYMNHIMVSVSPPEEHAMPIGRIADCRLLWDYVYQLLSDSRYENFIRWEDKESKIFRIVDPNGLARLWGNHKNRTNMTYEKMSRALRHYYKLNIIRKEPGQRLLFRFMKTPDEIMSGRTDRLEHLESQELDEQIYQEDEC
Chain of CRX (O43186 whole entry): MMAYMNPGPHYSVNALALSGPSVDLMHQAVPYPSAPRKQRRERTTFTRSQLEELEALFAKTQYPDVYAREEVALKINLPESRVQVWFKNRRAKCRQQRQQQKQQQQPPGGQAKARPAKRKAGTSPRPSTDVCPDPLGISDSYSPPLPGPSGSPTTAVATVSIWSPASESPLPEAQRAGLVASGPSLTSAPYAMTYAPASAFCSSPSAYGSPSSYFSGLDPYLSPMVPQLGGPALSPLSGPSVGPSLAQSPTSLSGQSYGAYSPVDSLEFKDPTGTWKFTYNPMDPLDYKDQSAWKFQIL

As to TTAAAC, the binding signal is 1.21 fold enrichment (6-mer frequency, TF over GST control) with FEV; 1.29 fold enrichment (6-mer frequency, TF over GST control) with ETV5; 1.7 fold enrichment (6-mer frequency, TF over GST control) with HSF1; 1.05 fold enrichment (6-mer frequency, TF over GST control) with SPIC; 1.21 fold enrichment (6-mer frequency, TF over GST control) in the assay with ELF4; 1.26 fold enrichment (6-mer frequency, TF over GST control) with ELK4. The binding signal with ETV2 was 1.26 fold enrichment (6-mer frequency, TF over GST control); with ELF3, 1.19 fold enrichment (6-mer frequency, TF over GST control); with CRX, 2.58 fold enrichment (6-mer frequency, TF over GST control); with ETV1, 1.24 fold enrichment (6-mer frequency, TF over GST control); with ERF, 1.39 fold enrichment (6-mer frequency, TF over GST control); with ETV3L, 1.36 fold enrichment (6-mer frequency, TF over GST control). For the same sequence, the binding signal was 1.2 fold enrichment (6-mer frequency, TF over GST control) with ETS2; 1.18 fold enrichment (6-mer frequency, TF over GST control) in the assay with SPDEF; 1.14 fold enrichment (6-mer frequency, TF over GST control) with ETV7; 1.18 fold enrichment (6-mer frequency, TF over GST control) in the assay with ELF5; 1.23 fold enrichment (6-mer frequency, TF over GST control) with ETV3; 1.3 fold enrichment (6-mer frequency, TF over GST control) with ETV6.
